# Bioassay records: PubChem, National Center for Advancing Translational Sciences (NCATS)
# TDP1 cell CPT = DT40-hTDP1 cell growth loss with CPT; chicken DT40 Tdp1-/-;hTDP1 cells + 20 nM CPT, ATP luminescence, 48 h; Potency, µM (highest dose often 46.2 µM), inactives show at the highest dose activity change, negative = growth inhibition, actives largely listed as inhibitors; 420,000 compounds, 12% hits; AID 686979; also: % is scaled to controls: 0 for no effect and ±100 for the full control effect; nearly all actives have a fitted effect of over 55% in size
#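 Cell growth measured by CellTiter-Glo luminescence after a minimum 48 h, 37 C compound exposure with 20 nM CPT in Tdp1-knockout DT40 cells stably expressing hTDP1, seeded 400/well; qHTS titration format.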
# S2 tox = cell viability loss in ATXN counter-screen; S2 cells (HEK-293 line with an ATXN2-luciferase reporter) viability, CellTiter-Fluor protease fluorescence, 24 h; Potency, µM (doses to about 56.7 µM), actives largely listed as cytotoxic; 400,000 compounds, 0.49% hits; AID 651635; also: nearly all actives have a fitted effect of over 40% in size
# ATXN2 expr inh = inhibitors of ATXN2 expression. HEK-293 ATXN2-luciferase reporter, luminescence, 24 h. Potency, µM (titrated, usually from 57 µM), inactives show at the top dose activity change, negative = inhibition, hits mostly inhibitors. 360,000 compounds, 0.72% hits. AID 1745845; also: % is scaled to controls: 0 for no effect and ±100 for the full control effect; nearly all actives have a fitted effect of over 55% in size
#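 ATXN2-luciferase reporter cells (luciferase flanked by upstream and downstream ATXN2 gene portions) were treated 24 h at 37 °C with compounds at up to 57 uM. SteadyGlo luminescence gave expression; GF-AFC fluorescence gave viability.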
# HepG2 viability = kills HepG2 cells in TGF-b inhibitor counter-screen. HepG2 CAGA-GFP viability, ATP luminescence, 18 h. Potency, µM (highest dose often 46.1 µM), for the others: at the highest dose activity change, negative = cytotoxicity, hits mostly cytotoxic. AID 588856. 410,000 compounds, 0.76% hits
#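 HepG2 CAGA-GFP cells (1000/well, DMEM with 1% FBS) received compound, then TGF-beta at 500 pg/mL final, and were incubated 18 hours at 37 degrees C. Viability was read by CellTiter-Glo luminescence. Media-only wells were set as complete cell-killing and DMSO as no toxicity.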
# TDP1 cell noCPT = qHTS for Inhibitors of human tyrosyl-DNA phosphodiesterase 1 (TDP1): qHTS in cells in absence of CPT; DT40 Tdp1-/- hTDP1 cells, no CPT, ATP luminescence, 48 h; Potency, µM (top dose mostly 46.2 µM), inactives show at the highest dose activity change, negative = growth inhibition, most hits filed as inhibitors; 420,000 compounds, 15% hits; AID 686978, 2013; also: % is scaled to controls: 0 for no effect and ±100 for the full control effect; nearly all actives have a fitted effect of over 55% in size
#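 Growth of hTDP1-complemented DT40 Tdp1-knockout cells is measured by ATP luminescence after at least 48 hr compound exposure at 37 °C, with DMSO substituting for the 20 nM CPT used in the parallel screen.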
# TGFb inhibitor = inhibitors of TGF-b signaling. HepG2 CAGA-GFP TGF-b/SMAD3 reporter, GFP fluorescence, 18 h; TGF-beta stimulated, 500 pg/mL final. Potency, µM (highest dose often 46.1 µM), for the others: top-dose activity, negative = inhibition, hits mostly inhibitors. 410,000 compounds, 1.2% hits. AID 588855; also: % is scaled to controls: 0 for no effect and ±100 for the full control effect; nearly all actives have a fitted effect of over 65% in size
#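 TGF-beta reporter screen: HEPG2 CAGA-GFP, 1% FBS, 500 pg/mL TGF-beta final, 18 h; per-cell GFP summed per well; curves fitted and categorized by class.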
# Active calls of the source: *; i = inactive; ? = inconclusive; . = no result shown; [ ] = another dose, or the depositor's remark. A selection: hits, their analogues and other compounds. The true share with any hit is near 17%. Calls follow the shape of the dose curve; as a rule, active = well fitted curve in the direction sought with a large enough effect; inconclusive = small, poorly fitted or top-dose-only effect, or another doubt; inactive = no such curve, though single readings can be large; an effect the other way counts as inactive or inconclusive. Potency is read from the fitted curve at half-maximal effect.
SMILES,TDP1 cell CPT,S2 tox,ATXN2 expr inh,HepG2 viability,TDP1 cell noCPT,TGFb inhibitor
CC(=S)/C=C1\Sc2ccccc2N1C,14.6µM*,i,6.6%,-20.3%,23.1µM*,?
Cc1ccc(CNc2nc3cc(-c4ccccc4C)sc3c(=O)n2C)c(C)c1,?,?,-22.8%,8.5%,?,?
CCc1cccc(NC(=O)c2cc3c(=O)n(Cc4ccc(OC)cc4)ccc3nc2C)c1,?,?,-32.0%,-5.5%,14.6µM*,?
CN(C)c1ccc(CN(Cc2ccco2)C(=O)c2ccc(F)cc2)cc1,?,.,.,-26.7%,?,.
CC1(C)NC(=O)N(CCOc2ccc3c(c2)CCC3)C1=O,-17.9%,i,0.4%,-6.3%,-7.0%,-14.3%
CC(=O)Nc1nc2n(n1)C(c1ccc(F)cc1)C=C(c1ccccc1)N2 (stereo not drawn),?,.,-21.4%,-18.7%,17.8µM*,2.0%
Cc1ccc(C)c(S(=O)(=O)/N=C2\C=C(NS(=O)(=O)c3ccccc3)C(=O)c3ccccc32)c1,16.4µM*,i,-8.3%,-16.4%,16.4µM*,?
COc1ccc(Cn2c(=O)[nH]c3cc(C(=O)N4CCN(c5cc(Cl)ccc5C)CC4)ccc3c2=O)cc1,14.6µM*,i,4.2%,-5.3%,14.6µM*,-8.2%
CCOc1ccc(NC(=O)Nc2ccccc2SC)cc1,?,i,33.4%,-62.0%,23.1µM*,4.9%
CCOc1ccc(NC(=O)Nc2cccn(Cc3ccccc3)c2=O)cc1,?,?,-12.5%,-7.5%,14.6µM*,-25.7%
COc1ccc(-[n+]2c(C)cc(/C=C3\Sc4ccccc4N3C)cc2C)cc1,0.0146µM*,?,?,-73.5%,0.0073µM*,101.5%
CCC(=O)N1CCc2cc(Br)cc(S(=O)(=O)CCC(=O)Nc3cccc(C)c3C)c21,-6.6%,i,11.6%,10.0%,-26.2%,2.4%
COc1ccc(-c2ccc(/C=C(\NC(=O)c3ccccc3)C(=O)N3CCOCC3)o2)cc1,14.6µM*,?,?,-12.6%,20.6µM*,-11.7%
COc1ccc(S(=O)(=O)c2c(SC)nn(Cc3ccccc3C)c2NC(C)=O)cc1,?,?,-26.5%,-7.6%,?,-0.6%
Cc1cccc(N(CC(=O)N2CCCCCC2)S(C)(=O)=O)c1,-2.7%,i,.,-6.5%,-13.0%,-5.4%
CCOc1ccc(/C=C/c2ccnc3ccccc23)cc1OCC,10µM*,.,.,-61.7%,11.2µM*,?
Cn1nc(C(F)(F)F)c(/C=N/OC(=O)c2ccccc2)c1Cl,-12.2%,i,-8.9%,2.3%,-7.4%,1.9%
Cn1nc(-c2ccccc2)c(-c2nc(-c3cccc(Cl)c3)no2)c1Cl,?,i,-1.9%,14.7%,?,9.9%
Cc1ccccc1OCc1nnc(SCc2cc(=O)c3ccc(C)c(C)c3[nH]2)n1C,?,i,2.9%,1.7%,16.4µM*,-1.0%
COc1cc(-c2ccno2)ccc1S(=O)(=O)N1CCN(c2ccc(F)cc2)CC1,?,i,-4.8%,-8.0%,7.31µM*,?
CCN(Cc1nc2ccccc2c(=O)[nH]1)C(=O)c1cc(C2CC2)nn1-c1ccccc1,?,?,-9.4%,-17.1%,?,-5.5%
CCN(CC)C(=O)C1=C(C)N(Cc2ccc(C(C)(C)C)cc2)C(=O)C(CC(=O)NC2CC2)C1 (stereo not drawn),-4.8%,i,3.4%,1.4%,-19.1%,1.4%
CC(C)(C)NC(=O)c1cc(-c2ccc3c(c2)OCO3)nc2ccccc12,4.6%,?,4.9%,0.0%,-27.2%,13.6%
Cc1cc(NC(=O)c2ccccc2)n(-c2nc3ccccc3[nH]2)n1,?,?,-35.3%,-27.0%,-6.7%,7.8%
CCCN1CCN(C(=O)CCCn2c(C)c3cnn(-c4ccccc4)c(=O)c3c2C)CC1,-21.1%,?,-12.6%,-46.9%,1.1%,13.4%
SMILES,TDP1 cell CPT,S2 tox,ATXN2 expr inh,HepG2 viability,TDP1 cell noCPT,TGFb inhibitor
O=S(=O)(c1cccs1)N1CCN(Cc2cccc(F)c2)CC1,-23.6%,i,5.4%,-1.7%,2.6%,3.5%
CC(C)N(C(=O)[C@H]1C[C@H](CC(=O)NCC23CC4CC(CC(C4)C2)C3)C(=O)N2CCc3c([nH]c4cc(-c5ccco5)ccc34)[C@]12C)C(C)C,?,i,11.3%,2.0%,?,?
CCSc1ncc(Cl)c(C(=O)N(Cc2ccc(N(C)C)cc2)Cc2ccco2)n1,?,.,.,-36.6%,20.6µM*,.
O=C(Cc1ccc(NC(=O)C2CCN(C(=O)c3ccccc3)CC2)cc1)Nc1ccc(C(=O)N2CCOCC2)cc1,-15.6%,i,4.2%,0.6%,-0.7%,4.1%
O=C(Cc1coc2cc3c(cc12)CCC3)NC1CCCCCCC1,?,i,13.3%,-15.1%,0.0206µM*,?
COc1cccc(/C=N/NC(=O)CNC(=O)C(c2ccccc2)c2ccccc2)c1O,7.31µM*,i,?,-14.9%,5.8µM*,1.4%
CC1(C(=O)Nc2ccc3c(c2)OCCO3)CCN1Cc1ccc2ccccc2c1 (stereo not drawn),?,i,?,-5.9%,-64.0%,?
COc1cccc(NC(=O)CN(C)C(=O)c2cc(-c3cccc(Br)c3)nc3ccccc23)c1,?,?,?,9.2%,16.4µM*,?
CCN(CC(=O)NCc1ccc(Cl)cc1)C(=O)c1cc(S(=O)(=O)NCc2ccccc2)ccc1C,?,i,-7.7%,-37.4%,20.6µM*,-7.8%
COc1ccc(C=NNC(=S)NC23CC4CC(CC(C4)C2)C3)cc1OC,?,?,-23.0%,1.6%,?,0.0%
CC1CC(C)CN(C(=O)/C(=C\c2ccccc2)c2ccccc2)C1 (stereo not drawn),16.4µM*,i,-9.7%,-28.8%,13µM*,?
Cc1ccccc1NS(=O)(=O)c1ccc(C(=O)NCc2ccccc2CN2CCCC2)cc1,?,?,.,-34.3%,23.1µM*,0.1%
COc1cc(CN2CC(=O)N(c3ccc(C)c(C)c3)C2=S)cc(OC)c1OC,?,i,-0.2%,6.8%,?,10.0%
